# Test results from PubChem BioAssay AID588579 (National Center for Advancing Translational Sciences (NCATS), 2011).
# In all, about 400,000 compounds went through this assay and about 2,200 (0.55%) were called active. Where a call stands in place of a potency, no number is given. Roughly 1% stayed inconclusive and do not appear here. The sample holds actives, similar compounds and a random draw of the others, so the mix is not that of the screen. A number with no mark means an inactive call. Calls come from the whole dose curve; as a rule, active = well fitted inhibition curve with a large enough effect; inconclusive = small, poorly fitted or top-dose-only effect, or another doubt; inactive = no such curve, though single readings can be large or run the other way.
# Molecular target: DNA polymerase kappa (Homo sapiens) (UniProt Q9UBT6)
# Assay: qHTS for Inhibitors of Polymerase Kappa
# Conditions: purified Pol kappa, fluorescent DNA synthesis assay, 10 min; series mostly up to 107 µM
# Procedure: The processing and repair of DNA interstrand crosslinks (ICL) in eukaryotic cells are extremely complex, potentially involving multiple DNA repair and damage tolerance pathways, including homologous recombination, nucleotide excision repair, translesion synthesis (TLS), and cell cycle checkpoints.
# To that end, in a collaboration between the Oregon Health & Science University and the NIH Chemical Genomics Center a 1536-well high-throughput screen was developed. This fluorescent screen was assayed against the NIH Molecular Libraries Small Molecule Repository (MLSMR) to discover inhibitors of Pol Kappa.
# NIH Chemical Genomics Center [NCGC]
# NIH Molecular Libraries Probe Centers Network [MLPCN]
# Assay Submitter (PI): Stephen Lloyd, Oregon Health & Science University
# Three microliters of reagents (buffer in column 3 and 4 as negative control and 10 nM Pol kappa in columns 1, 2, and 5-48) were dispensed into a 1536-well black solid-bottom plate. Compounds (23 nL) were transferred via Kalypsys pin tool equipped with 1536-pin array. The plates were then incubated for 15 min at room temperature, and 1 uL substrate (50 nM final concentration) were then added to start the reaction and kinetically read twice at 0 min and 10 min on the Viewlux reader
# Potency is the fitted concentration of half-maximal effect.
# Sequence of DNA polymerase kappa (Homo sapiens) (Q9UBT6 whole entry, looked up): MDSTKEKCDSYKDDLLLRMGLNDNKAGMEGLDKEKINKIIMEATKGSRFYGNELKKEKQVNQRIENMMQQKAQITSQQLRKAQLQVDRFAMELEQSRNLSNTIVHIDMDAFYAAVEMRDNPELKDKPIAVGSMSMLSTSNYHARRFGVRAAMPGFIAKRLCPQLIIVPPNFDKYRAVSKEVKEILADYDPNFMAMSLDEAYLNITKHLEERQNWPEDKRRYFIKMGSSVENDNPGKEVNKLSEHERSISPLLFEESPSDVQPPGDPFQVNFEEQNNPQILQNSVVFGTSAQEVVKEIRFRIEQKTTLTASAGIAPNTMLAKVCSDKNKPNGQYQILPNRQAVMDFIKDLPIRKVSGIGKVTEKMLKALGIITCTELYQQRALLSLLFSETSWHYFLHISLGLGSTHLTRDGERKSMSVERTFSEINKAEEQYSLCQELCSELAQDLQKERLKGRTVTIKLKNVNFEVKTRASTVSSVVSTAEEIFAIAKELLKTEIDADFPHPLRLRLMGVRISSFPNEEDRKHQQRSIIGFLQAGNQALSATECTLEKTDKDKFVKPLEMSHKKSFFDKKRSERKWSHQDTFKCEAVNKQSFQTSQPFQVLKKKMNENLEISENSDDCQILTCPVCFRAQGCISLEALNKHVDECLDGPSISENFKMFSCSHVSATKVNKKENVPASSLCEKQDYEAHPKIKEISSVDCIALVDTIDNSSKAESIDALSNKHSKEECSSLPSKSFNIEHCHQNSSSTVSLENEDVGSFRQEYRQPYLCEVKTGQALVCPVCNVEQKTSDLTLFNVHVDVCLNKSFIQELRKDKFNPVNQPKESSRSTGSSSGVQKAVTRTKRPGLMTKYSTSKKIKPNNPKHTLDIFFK
Compound,Potency,"activity, negative = inhibition"
C(=Nc1ccc(/C=C/c2ccnc3ccccc23)cc1)Nc1ccc(/C=C/c2ccnc3ccccc23)cc1,inactive,
CN(C)c1ccc(/C=C2\C=Cc3ccccc32)cc1Br,inactive,
O=S(=O)(c1cc(Cl)ccc1Cl)N1CCN(Cc2ccco2)CC1,inactive,
COCCn1c(=O)c(CCc2ccccc2)nc2cnc(N3CCNCC3)nc21,inactive,
O=C(CSC(=S)N1CCOCC1)c1cc(Br)cc(Br)c1O,79.4 µM (active),
COc1ccc(Nc2cc(C(=O)NCCCN(C)c3ccccc3)c3ccccc3n2)c(OC)c1,inactive,
CCOC(=O)C1CCCN(C(=O)c2ccc(CS(=O)(=O)c3ccc(Br)cc3)o2)C1 (stereo unspecified),inactive,
COc1ccc(OC)c(NC(=O)/C=C/c2ccc(C)o2)c1,inactive,
C=C1C(=O)C23C(O)C1CCC2[C@]12COC3(O)C(O)C1C(C)(C)CC[C@H]2O (stereo partly specified),inactive,
O=C(c1ccncc1)N1CCC2(CCN(Cc3cc(C(F)(F)F)cc(C(F)(F)F)c3)CC2)CC1,inactive,
O=C(O)c1ccc(NN=CC2=C(N3CCOCC3)/C(=C/c3ccccc3)CC2)cc1,28.2 µM (active),
Cc1cccc(NC(=O)CSc2nc(-c3ccco3)cc(C(F)(F)F)n2)c1C,inactive,
CC1(C)OC2CC(=O)OC[C@@]23C1CC(=O)[C@]1(C)C3CC[C@@]2(C)C(c3ccoc3)OC(=O)C3O[C@@]321 (stereo partly specified),inactive,
CC(=O)OCC(=O)[C@@]1(O)CCC2C3CCC4=CC(=O)CC[C@@]4(C)[C@]3(F)C(O)C[C@]21C (stereo partly specified),inactive,
NC(=O)c1sc(-c2ccsc2)cc1N,,7.11% [at 19.4 µM]
Cc1ccc(Cc2cnc(N)s2)o1,15.8 µM (active),
O=C(Nc1nc(-c2ccco2)c(-c2ccco2)s1)c1ccco1,79.4 µM (active),
O=C(c1csnn1)N1CCC[C@@]2(CCN(c3cccc(-c4ccccc4)c3)C2)C1,inactive,
Cc1cc(N(C)C)nc(Cl)n1,,-8.53% [at 12 µM]
OC(CBr)C[n+]1cccc2cc(Br)ccc21 (stereo unspecified),inactive,
CN1CCOC1c1ccc(C2OCCN2C)cc1 (stereo unspecified),39.8 µM (active),
CC1=C(/C=C/C(C)=C/C=C/C(C)=C/C=C/C=C(C)/C=C/C=C(C)/C=C/C(=O)[C@]2(C)C[C@@H](O)CC2(C)C)C(C)(C)C[C@H](O)C1,inactive,

Compound,Potency,"activity, negative = inhibition"
Cc1cc(C)c2nc(SCC(=O)N(C)C3CCS(=O)(=O)C3)cc(C)c2c1 (stereo unspecified),inactive,
COc1ccccc1Nc1cc(C(=O)NCCCN(C)C2CCCCC2)c2ccccc2n1,inactive,
COc1ccc(Cl)cc1NC(=O)CCS(=O)(=O)c1ccc(Br)cc1,79.4 µM (active),
CCN(C(=O)COC(=O)/C=C/c1nc2ccccc2s1)C1CCS(=O)(=O)C1 (stereo unspecified),inactive,
O=P(O)(O)C(O)c1ccc2ccccc2c1 (stereo unspecified),,8.31% [at 19.4 µM]
COc1cc(NS(=O)(=O)c2ccc3c(c2)OCC(C(=O)N2CCCC2)O3)cc(OC)c1 (stereo unspecified),inactive,
Cc1noc(C)c1-c1nc(Nc2ccccc2)c2ccccc2n1,inactive,
NCCC(=O)c1ccccc1N,,1.11% [at 19.4 µM]
Cc1cc(C)c2nc(-c3cccnc3)cc(C(=O)Nc3ccc(S(=O)(=O)Nc4onc(C)c4C)cc3)c2c1,inactive,
CN1CCN(C(=O)c2cnn(-c3ccccc3)c2NC(=O)c2ccc([N+](=O)[O-])cc2)CC1,inactive,
CCN(CC)CCOc1ccc2c(c1)C(=NNC(=O)c1ccccn1)c1cc(OCCN(CC)CC)ccc1-2,10 µM (active),
COc1ccc(OC)c2sc(N3CCN(C(=O)C4COc5ccccc5O4)CC3)nc12 (stereo unspecified),inactive,
Nc1nc2c(ncn2[C@@H]2O[C@H](COP(=O)(O)OP(=O)(O)OP(=O)(O)O)[C@@H](O)C2O)c(=O)[nH]1 (stereo partly specified),,-4.75% [at 19.4 µM]
O=C1CSC(=S)N1/N=C/c1ccc(O)c([N+](=O)[O-])c1,28.2 µM (active),
CCOc1ccc(CNC(=O)c2cc(-c3ccc(Cl)s3)nc3ccccc23)cc1,inactive,
Cn1cccc1C(=O)N1CCC2(CC1)CN(c1cccc(-c3ccccc3)c1)C2,,-7.92% [at 60.1 µM]
CCC(=O)Nc1cccc(C2=NOC3(C2)C[C@@H](C(N)=O)N(C(=O)c2cc([N+](=O)[O-])cc([N+](=O)[O-])c2C)C3)c1 (stereo partly specified),inactive,
O=c1nc2s/c(=C\c3ccco3)c(=O)n2nc1Cc1ccccc1,31.6 µM (active),
C=CCC1CCC(=O)N2CCCC12 (stereo unspecified),inactive,
CN(C)C(CNC(=O)CCCOc1ccccc1)c1ccco1 (stereo unspecified),inactive,
CCOC(=O)C1CCN(C(c2ccc(F)cc2)c2sc3nc(-c4ccco4)nn3c2O)CC1 (stereo unspecified),inactive,
O=P(O)(O)OC[C@H](O)CO,inactive,

Compound,Potency,"activity, negative = inhibition"
c1ccc2c(Nc3ccncc3)nc(-c3ccoc3)nc2c1,28.2 µM (active),
COc1cccc(-c2cc(=O)c3cc(NC(=O)c4ccc(C)cc4)ccc3[nH]2)c1,,-14.5% [at 60.1 µM]
COc1ccccc1CNc1nc(-c2c(C)noc2C)nc2ccccc12,,-6.77% [at 60.1 µM]
CC(=O)c1cccc(Nc2ccc3cc(S(=O)(=O)N4CCC(C)CC4)ccc3n2)c1,inactive,
O=C(O)C(O)[C@@](O)(Cc1ccc(O)cc1)C(=O)O (stereo partly specified),inactive,
COc1ccccc1C(=O)NC(=O)COC(=O)c1ccco1,inactive,
CC(=O)OCC(=O)C1CCC2C3CCC4=CC(=O)CC[C@@]4(C)C3CC[C@]12C (stereo partly specified),,-6.68% [at 60.1 µM]
CC(=O)c1ccc(S(=O)(=O)N2CCC(Oc3ccc(-n4cnnn4)cc3)CC2)cc1,inactive,
Cc1cccc(NC(=O)COC(=O)c2ccccc2OCc2cccc(Br)c2)c1,inactive,
COc1ccc2[nH]cc(CCNc3nc(-c4cccc(NS(C)(=O)=O)c4)nc4ccccc34)c2c1,inactive,
O=C(Nc1cc(Cl)ccc1N1CCOCC1)c1ccc(N2CCCC2=O)cc1,inactive,
COc1ccc(-c2ccnc(SCC(=O)N3CCOCC3)n2)cc1,inactive,
Oc1ccc(Cl)c2c1CCC2,,2.83% [at 19.4 µM]
CCN1CCN(C(=O)C2CCN(S(=O)(=O)c3cc(Cl)ccc3Cl)CC2)CC1,inactive,
O=C1C[C@H]2C=CCc3cccc(c32)CN1Cc1ccccc1,inactive,
S=c1[nH]c(=S)c2n[nH]nc2[nH]1,inactive,
CC(=O)c1ccc(NC(=O)CSc2nnc(NC(=O)Nc3ccccc3)s2)cc1,,5.47% [at 60.1 µM]
CC(=O)Nc1ccc(NC(=O)C2CCCN2S(=O)(=O)c2cccc(C(F)(F)F)c2)cc1 (stereo unspecified),inactive,
CN(c1ccccc1)S(=O)(=O)c1ccc(Cl)c(C(=O)OCC(=O)NCc2ccco2)c1,79.4 µM (active),
COCOc1cc(O)c(C(=O)/C=C/c2ccc(OCOC)c(OCOC)c2)c(OCOC)c1,inactive,
O=c1cc(-c2ccc(O)c(O)c2)oc2cccc(O)c12,6.31 µM (active),
O=C(c1ccc(Br)o1)N1CCN(CCOc2ccccc2)CC1,inactive,

Compound,Potency,"activity, negative = inhibition"
CCOc1ccc(C(=O)N2CCN(CCc3ccccn3)CC2)cc1,inactive,
O=C(c1cnccn1)N1CCC2(CCCN(Cc3ccccc3)C2)CC1,,-6.98% [at 60.1 µM]
CC1(C)C=Cc2c(ccc(C(=O)/C=C/c3ccccc3)c2O)O1,inactive,
COc1ccc(-c2nc3cnc(Oc4ccccc4)nc3n(Cc3cccs3)c2=O)cc1,,0.602% [at 60.1 µM]
SCc1nc2ccc(Cl)cc2[nH]1,inactive,
NNc1nnc(NN)c2ccccc12,,2.28% [at 19.4 µM]
Cc1cccc(-c2nnc(SC(C)C(=O)Nc3ccccc3)n2C)c1 (stereo unspecified),inactive,
O=C(c1cc(C(F)(F)F)cc(C(F)(F)F)c1)N1CCC2(CCCN(c3ccccn3)C2)CC1,,-9.22% [at 60.1 µM]
O=C1CCC[C@@H]2C[C@@]3(C[C@@H]4CCN1[C@H]24)Nc1ccccc1NC3=NCc1ccccc1,inactive,
Oc1c(C(c2ccccc2Cl)N2CCOCC2)sc2nc(-c3ccco3)nn12 (stereo unspecified),inactive,
O=c1cc(-c2ccc(O)cc2)oc2c(-c3cc(-c4cc(=O)c5c(O)cc(O)cc5o4)ccc3O)c(O)ccc12,26.7 µM (active),
O=C(COC(=O)CCC(=O)c1cccs1)NCc1ccco1,31.6 µM (active),
C=C(C)C(=O)Nc1cccc(C2=NOC3(C2)C[C@H](C(N)=O)N(C(=O)C(c2ccccc2)c2ccccc2)C3)c1 (stereo partly specified),25.1 µM (active),
COc1cccc(N2CC(NC(=O)/C=C\c3ccccc3)CC2=O)c1 (stereo unspecified),inactive,
COc1cccc(Nc2ncc3ncc(=O)n(C4CC4)c3n2)c1,inactive,
COC1C[C@@H](O[C@@H]2C(C)C(=O)OC(C)C(C)C(O)C(C)C(=O)[C@@]3(CO3)CC(C)C(OC3OC(C)CC(N(C)C)C3O)C2C)OC(C)[C@@H]1O (stereo partly specified),inactive,
COc1ccc(/C=C/C(=O)c2cc(Br)ccc(=O)c2O)cc1,25.1 µM (active),
Nc1ccc2nc3c(=O)[nH]c(=S)[nH]c3nc2c1,2.24 µM (active),
COc1ccc(CNc2ncncc2-c2ccccc2OC)c(OC)c1,inactive,
Cc1ccc(Cn2cnc3c(cnn3C(C)(C)C)c2=O)c(F)c1,inactive,
